“And” between values parts separate entries of the source, which are not always exact repeats. Equal entries are not always repeated. Hit rate of the full screen: of about 350,000 compounds, about 6,000 (1.7%) were called active. About 5% were inconclusive and are not listed. Cut-off read from the data, not from the text of the source: active = CPE inhibition above about 20% (passing the limit was not always enough); inconclusive = no clear call, values can overlap the other calls; tested in BHK-21 cells. Many of the other results were omitted from the sample, so actives are more common in it than they were.
Assay: inhibitors of DENV2 cytopathic effect, primary screen, cell-based, plate reader, single concentration (AID 651640);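 note: 0% = median of neutral control wells and 100% = median of positive control wells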
Conditions: DENV2-infected cells, cytopathic effect rescue, at 9.99 µM, hits give high values

Which CPE inhibition does the source give for COc1ccc(S(=O)(=O)N(C)C[C@@H]2Oc3ccc(NC(=O)Cc4ccccc4)cc3CC(=O)N([C@@H](C)CO)C[C@H]2C)cc1 here?
The CPE inhibition was -3.88% (inactive).

For Cc1ccc(C(=O)N2CCN(S(=O)(=O)N3CCOCC3)CC2)cc1, which CPE inhibition is on record?
The CPE inhibition was -4.28% (inactive).

For C[C@H]1CN([C@@H](C)CO)C(=O)c2cccc(NC(=O)C3CCOCC3)c2O[C@@H]1CN(C)C, which CPE inhibition is on record?
Its CPE inhibition is 39.5% (active).

With COc1cccc(CNC(=O)C[C@H]2CC[C@@H](NC(C)=O)[C@@H](CO)O2)c1 as the molecule, how does the CPE inhibition read?
Its CPE inhibition is -0.331% (inactive).

With CC(=O)c1c(N2CCN(c3ccc(F)cc3)CC2)nc(=S)n(-c2ccccc2)c1C as the molecule, how does the CPE inhibition read?
Its CPE inhibition is 46.2% (active).

Which CPE inhibition does the source give for C[C@H]1CN([C@@H](C)CO)C(=O)Cc2cc(NC(=O)CCCCCC(=O)Nc3ccccc3N)ccc2O[C@@H]1CN(C)Cc1ccncc1 here?
Its CPE inhibition is -3.1% (inactive).

For CCOC(=O)[C@]12CCCC=C1N(Cc1ccc(Cl)cc1Cl)C(=O)[C@H](CC(=O)N1CCCCC1)C2, which CPE inhibition is on record?
The CPE inhibition was 4.66% (inactive).

Which CPE inhibition does the source give for C[C@H](NC(=O)C[C@H]1CC[C@H]2[C@@H](COC[C@H](O)CN2C(=O)Nc2cc(Cl)cc(Cl)c2)O1)c1ccccc1 here?
Its CPE inhibition is -1.1% (inactive).

Which CPE inhibition does the source give for Cc1noc(C)c1NC(=O)Nc1ccc2c(c1)C(=O)N([C@H](C)CO)C[C@H](C)[C@H](CN(C)Cc1ccc(C(=O)O)cc1)OCCCC[C@H](C)O2 here?
Its CPE inhibition is 3.28% (inactive).

Which CPE inhibition does the source give for Nc1c(C(=O)c2cccs2)sc2nsc(SCCN3CCCCC3)c12 here?
The CPE inhibition was 29.4% (active).

With CCO[C@H]1OC(C(=O)O)=C[C@@H](C2CCCCC2)[C@@H]1CCCO as the molecule, how does the CPE inhibition read?
The CPE inhibition was 45.4% (active).

For CC1(C)CC(=O)C=C(c2ccc(Cl)c(C(F)(F)F)c2)C1, which CPE inhibition is on record?
The CPE inhibition was 1.16% (inactive).

With CC(=O)NCCNC(=O)c1cc(-c2cccc3ccccc23)nc2ccccc12 as the molecule, how does the CPE inhibition read?
The CPE inhibition was 2.13% (inactive).

For O=C(CC1CC1)N1[C@@H]2CN(S(=O)(=O)c3ccccc3F)c3ccccc3[C@@H]2[C@@H]1CO, which CPE inhibition is on record?
Its CPE inhibition is 2.67% (inactive).

For O=C1O[C@@H](c2ccccc2)[C@@H](c2ccccc2)N2[C@@H](c3ccccc3OCCO)[C@]3(C(=O)Nc4ccccc43)[C@@H](C(=O)N3CCCCCCC3)[C@H]12, which CPE inhibition is on record?
The CPE inhibition was 0.314% (inactive).

With Cc1noc(C)c1NC(=O)Nc1ccc2c(c1)C(=O)N([C@@H](C)CO)C[C@H](C)[C@H](CN(C)Cc1ccc(C(=O)O)cc1)OCCCC[C@@H](C)O2 as the molecule, how does the CPE inhibition read?
The CPE inhibition was -4.14% (inactive).

For CO[C@H](CN(C)S(=O)(=O)c1ccc(C)cc1)[C@@H](C)CN(Cc1ccccc1Cl)[C@@H](C)CO, which CPE inhibition is on record?
The CPE inhibition was -6.58% (inactive).

For O=C(N[C@@H]1CC[C@@H](CCn2cc(-c3ccccn3)nn2)O[C@@H]1CO)c1ccccc1, which CPE inhibition is on record?
The CPE inhibition was -2.85% (inactive).

With Cc1ccc(S(=O)(=O)N(C)C[C@@H]2Oc3ccc(NC(=O)c4ccncc4)cc3CC(=O)N([C@H](C)CO)C[C@H]2C)cc1 as the molecule, how does the CPE inhibition read?
Its CPE inhibition is 20.7% (active).

Which CPE inhibition does the source give for CCOC(=O)c1cccc(NC(=O)CCOc2ccccc2)c1 here?
The CPE inhibition was -0.064% (inactive).

With C[C@H]1CN([C@@H](C)CO)C(=O)c2cccc(NC(=O)c3cnccn3)c2O[C@@H]1CN(C)Cc1ccc(Oc2ccccc2)cc1 as the molecule, how does the CPE inhibition read?
Its CPE inhibition is 2.15% (inactive).

Which CPE inhibition does the source give for CCC(=O)Nc1ccc2c(c1)C(=O)N(C)[C@@H]1CC[C@H](CC(=O)NCCc3ccncc3)O[C@@H]1CO2 here?
Its CPE inhibition is -5.57% (inactive).

Which CPE inhibition does the source give for C[C@@H](NC(=O)C[C@@H]1CC[C@@H]2[C@H](COC[C@@H](O)CN2C(=O)Nc2cccc(F)c2)O1)c1ccccc1 here?
Its CPE inhibition is 24.3% (active).

Which CPE inhibition does the source give for O=C(C[C@H]1CC[C@H](NC(=O)CCN2CCCCC2)[C@@H](CO)O1)Nc1ccccc1 here?
Its CPE inhibition is -7.71% (inactive).

Which CPE inhibition does the source give for C/C=C\C=C\C(=O)N1CC2(CC(c3cccc(NC(=O)/C(C)=C\C)c3)=NO2)C[C@H]1C(N)=O (stereo partly drawn) here?
Its CPE inhibition is 11.7% (inactive).

For COc1ccc(SSc2ccc(OC)cc2C(=O)O)c(C(=O)O)c1, which CPE inhibition is on record?
The CPE inhibition was 2.7% (inactive).

With C[C@@H]1CCCCO[C@@H](CN(C)C(=O)CCC(F)(F)F)[C@H](C)CN([C@@H](C)CO)C(=O)c2cc(NC(=O)CCCN(C)C)ccc2O1 as the molecule, how does the CPE inhibition read?
Its CPE inhibition is 3.1% (inactive).

For C[C@@H]1CCCCO[C@H](CN(C)C(=O)Nc2cccc3ccccc23)[C@@H](C)CN([C@@H](C)CO)C(=O)c2cc(NC(=O)Nc3ccc(F)cc3)ccc2O1, which CPE inhibition is on record?
Its CPE inhibition is 32.7% (active).

With CCC1(c2ccccc2)NC(=O)N(CC(=O)c2ccc3c(c2)OCO3)C1=O (stereo not drawn) as the molecule, how does the CPE inhibition read?
The CPE inhibition was 4.81% (inactive).

Which CPE inhibition does the source give for COC(=O)C[C@@H]1C[C@@H]2c3cc(NC(=O)NC4CCCC4)ccc3O[C@@H]2[C@@H](CO)O1 here?
The CPE inhibition was -3.24% (inactive).

With CC(=O)Nc1ccc2c(c1)C(=O)N(C)[C@@H]1CC[C@@H](CC(=O)NCC3CCCCC3)O[C@@H]1CO2 as the molecule, how does the CPE inhibition read?
Its CPE inhibition is -1.94% (inactive).

Which CPE inhibition does the source give for COc1ccc(C#Cc2cnc3c(c2)C(=O)N([C@H](C)CO)C[C@H](C)[C@@H](CN(C)C)O3)cc1 here?
Its CPE inhibition is 19.9% (inactive).

For CCNC(=O)Nc1ccc2c(c1)C(=O)N(C)[C@@H]1CC[C@@H](CC(=O)NCCOC)O[C@@H]1CO2, which CPE inhibition is on record?
The CPE inhibition was -6.67% (inactive).

With O=C(Nc1ncccc1O)c1ccc(S(=O)(=O)N2CCCC2)cc1 as the molecule, how does the CPE inhibition read?
Its CPE inhibition is -6.91% (inactive).

For CCC(=O)N(C)C[C@@H]1Oc2ncc(C3=CCCC3)cc2C(=O)N([C@H](C)CO)C[C@@H]1C, which CPE inhibition is on record?
Its CPE inhibition is -6.55% (inactive).

For O=C(c1ccc2c(c1)OCO2)N1CC(=O)N2[C@H](C1)[C@@H](c1ccc(C#Cc3ccccc3)cc1)[C@@H]2CO, which CPE inhibition is on record?
The CPE inhibition was 11.6% (inactive).

For CCCCCCn1c(=O)n2n(c1=O)C[C@]1(OC(=O)NCc3ccc(OC)c(OC)c3)CN(S(=O)(=O)c3ccc(C)cc3)C[C@]1(O)C2, which CPE inhibition is on record?
The CPE inhibition was 33.2% (active).

Which CPE inhibition does the source give for C[C@H](CO)N1C[C@H](C)[C@H](CN(C)C)Oc2ncc(/C=C/c3ccccc3)cc2C1=O here?
The CPE inhibition was -2.89% (inactive) and -2.09% (inactive).

Which CPE inhibition does the source give for COc1ccccc1CNC(=O)CCCN1C(=O)NC2(CCCC2)C1=O here?
The CPE inhibition was 54.7% (active).

Which CPE inhibition does the source give for COc1cccc(S(=O)(=O)N(C)C[C@@H]2Oc3ncc(-c4cccc(C(=O)N(C)C)c4)cc3C(=O)N([C@H](C)CO)C[C@@H]2C)c1 here?
The CPE inhibition was 9.65% (inactive).

With COc1ccc(NC(=O)N(C)C[C@@H]2OCCCC[C@@H](C)Oc3ccc(NC(=O)NC4CCCCC4)cc3C(=O)N([C@H](C)CO)C[C@@H]2C)cc1 as the molecule, how does the CPE inhibition read?
Its CPE inhibition is 1.54% (inactive) and 2.7% (inactive).

With COC(=O)C1=C(C)N(Cc2ccc(C(F)(F)F)cc2)C(=NCc2ccccc2)NC1c1ccccc1C(F)(F)F (stereo not drawn) as the molecule, how does the CPE inhibition read?
Its CPE inhibition is 16% (inactive).

With CC(C)NC(=O)Nc1cccc2c1O[C@H](CN(C)Cc1ccccc1)[C@H](C)CN([C@H](C)CO)C2=O as the molecule, how does the CPE inhibition read?
Its CPE inhibition is 1.48% (inactive).

For COc1ccc(NC(=O)N(C)C[C@H]2OCCCC[C@@H](C)Oc3ccc(NC(=O)c4ccncc4)cc3C(=O)N([C@@H](C)CO)C[C@H]2C)cc1, which CPE inhibition is on record?
The CPE inhibition was 4.05% (inactive).

For COc1ccc(NC(=O)Nc2ccc3c(c2)C(=O)N([C@@H](C)CO)C[C@@H](C)[C@@H](CN(C)C(=O)CCCN(C)C)OCCCC[C@@H](C)O3)cc1, which CPE inhibition is on record?
Its CPE inhibition is -1% (inactive).

Which CPE inhibition does the source give for C[C@@H]1CCCCO[C@@H](CN(C)C(=O)C2CCCCC2)[C@H](C)CN([C@H](C)CO)C(=O)c2cc(NC(=O)CCC(F)(F)F)ccc2O1 here?
The CPE inhibition was 74.2% (active).

Which CPE inhibition does the source give for C[C@H](CO)N1C[C@H](C)[C@H](CN(C)Cc2cccc(C(=O)O)c2)Oc2ncc(-c3ccccc3F)cc2C1=O here?
The CPE inhibition was 5.26% (inactive).

For CC(C)C[C@@H](COCc1ccc(Cl)cc1)N1CCN(C(=O)c2ccc(Cl)cc2Cl)CCC1=O, which CPE inhibition is on record?
The CPE inhibition was -4.03% (inactive).

Which CPE inhibition does the source give for C[C@@H]1CN([C@@H](C)CO)S(=O)(=O)c2ccc(Br)cc2O[C@@H]1CN(C)C(=O)CN(C)C here?
The CPE inhibition was 2.66% (inactive).

For COc1ccccc1CN1CC[C@@H]2[C@@H](CO)Nc3ccc(C#Cc4ccccc4)cc3[C@@H]21, which CPE inhibition is on record?
Its CPE inhibition is -32.6% (inactive).

With CCCC(=O)Nc1ccc2c(c1)C(=O)N(C)C[C@H](OC)[C@@H](C)CN(C(C)=O)[C@H](C)CO2 as the molecule, how does the CPE inhibition read?
Its CPE inhibition is 68% (active).

With C=C[C@H](OC)[C@@H](O)c1ccc(OC)c(O)c1 as the molecule, how does the CPE inhibition read?
Its CPE inhibition is -1.37% (inactive).

For CC(=O)N1[C@H](CO)[C@@H](c2ccccc2)[C@@H]1CN(CC(C)C)C(=O)c1ccccn1, which CPE inhibition is on record?
Its CPE inhibition is -9.41% (inactive).

With CCCCN(C)CCCNC(=O)c1cc(-c2cccs2)nc2ccccc12 as the molecule, how does the CPE inhibition read?
The CPE inhibition was 41.4% (active).

Which CPE inhibition does the source give for CCC(=O)Nc1ccc2c(c1)OC[C@H](C)N(C(=O)c1ccncc1)C[C@H](C)[C@H](OC)CN(C)C2=O here?
Its CPE inhibition is -6.05% (inactive).

For CCOC(=O)C1=CC[C@@H](c2ccccc2)N(S(=O)(=O)c2ccc(C)cc2)[C@H]1c1cccc(OC)c1, which CPE inhibition is on record?
Its CPE inhibition is -3.53% (inactive).

For CS(=O)(=O)N1[C@H](C#N)[C@H](c2ccc(C#CC3CCCC3)cc2)[C@H]1CO, which CPE inhibition is on record?
Its CPE inhibition is 28.9% (active).

Which CPE inhibition does the source give for C[C@@H]1CN([C@H](C)CO)C(=O)Cc2cc(NC(=O)Nc3cccc4ccccc34)ccc2O[C@@H]1CN(C)Cc1ccc(C(=O)O)cc1 here?
The CPE inhibition was -18.4% (inactive).

Which CPE inhibition does the source give for COc1ccccc1NC(=O)N1CC(=O)N2[C@H](CO)[C@H](c3ccc(C#Cc4ccccc4)cc3)[C@H]2C1 here?
The CPE inhibition was 8.69% (inactive).

Which CPE inhibition does the source give for O=C(Nc1ccccc1F)N1CCCCN2[C@H](CO)[C@@H](c3ccc(-c4cccnc4)cc3)[C@H]2C1 here?
The CPE inhibition was 5.39% (inactive).

With C[C@@H](NC(=O)C[C@@H]1C=C[C@@H](NC(=O)CN2CCOCC2)[C@H](CO)O1)c1ccccc1 as the molecule, how does the CPE inhibition read?
The CPE inhibition was -6.9% (inactive).

For CC(=O)N[C@H]1CC[C@H](CCNC(=O)C2CC2)O[C@H]1CO, which CPE inhibition is on record?
The CPE inhibition was -5.24% (inactive).

For O=S(=O)(NC[C@H]1[C@@H](c2ccccc2)[C@@H](CO)N1CC1CC1)c1ccccc1, which CPE inhibition is on record?
Its CPE inhibition is 8.65% (inactive).

Source: PubChem BioAssay AID651640 (Broad Institute, 2012)
